# Source: the supplement of paper PMC10849652
# Targets with a hit are over-represented here; the source holds about 7,900 in all. About 0.6% of all pairs of compound and target were hits. A number with no mark means an inactive call.
# Experiments:
# Assay in all cases: log2 fold change, soluble protein after heating vs DMSO (PISA); higher = thermal stabilisation; K562 cells, 10 uM, 30 min; active = over 0.2 and 3.5 SD of the protein, either way, in both replicates (recomputed)
# [1] = compound: NC(=O)Nc1cc(-c2cccc(F)c2)sc1C(=O)N[C@H]1CCCNC1
# Procedure, shortened: (§1)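 K562 cells at 2×10^6 cells/mL were treated with 10 μM compound for 30 min. Aliquots were heated for 3 min across 48°C-58°C, pooled, and extracted in PBS with 0.5% NP-40 at 4°C; soluble protein was the supernatant after 21,000xg for 90 min. Soluble protein was quantified by TMTpro 16plex LC-MS/MS with channel sums equalised, and reported as log2 fold change in thermal stability against DMSO controls, with values from duplicates.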
# [2] = compound: NC(=O)c1cnc(N[C@@H]2CCCC[C@@H]2N)nc1Nc1cccc(-n2nccn2)c1
# Procedure, shortened: as §1
# [3] = compound: NC1(c2ccc(-c3nc4ccn5c(=O)[nH]nc5c4cc3-c3ccccc3)cc2)CCC1
# Procedure, shortened: as §1
# [4] = compound: NCC(=O)Nc1ccc(-n2nc(C(F)(F)F)cc2-c2ccc3c(ccc4ccccc43)c2)cc1
# Procedure, shortened: as §1
# [5] = compound: Nc1ccccc1NC(=O)c1ccc(CNC(=O)OCc2cccnc2)cc1 [entinostat]
# Procedure, shortened: as §1
# [6] = compound: O=C(CCCCCCC(=O)Nc1ccccc1)NO [vorinostat]
# Procedure, shortened: as §1
# [7] = compound: O=C(CCCCCCNC(=O)c1cnc(N(c2ccccc2)c2ccccc2Cl)nc1)NO [citarinostat]
# Procedure, shortened: as §1
# [8] = compound: O=C(O)c1ccc2c(c1)nc(Nc1cccc(Cl)c1)c1ccncc12 [silmitasertib]
# Procedure, shortened: as §1
# [9] = compound: O=C1NC(=O)C(c2cnc3ccccn23)=C1c1cn2c3c(cc(F)cc13)CN(C(=O)N1CCCCC1)CC2
# Procedure, shortened: as §1
# [10] = compound: c1cc(OCCN2CCCCC2)cc(-c2n[nH]c3ccc(-c4nnc[nH]4)cc23)c1
# Procedure, shortened: as §1
# [11] = compound: c1cn2cc(-c3ccc4cn[nH]c4c3)nc(Nc3ccc(N4CCOCC4)cc3)c2n1 [entospletinib]
# Procedure, shortened: as §1
# UniProt P00367, sequence (P00367 whole entry, looked up): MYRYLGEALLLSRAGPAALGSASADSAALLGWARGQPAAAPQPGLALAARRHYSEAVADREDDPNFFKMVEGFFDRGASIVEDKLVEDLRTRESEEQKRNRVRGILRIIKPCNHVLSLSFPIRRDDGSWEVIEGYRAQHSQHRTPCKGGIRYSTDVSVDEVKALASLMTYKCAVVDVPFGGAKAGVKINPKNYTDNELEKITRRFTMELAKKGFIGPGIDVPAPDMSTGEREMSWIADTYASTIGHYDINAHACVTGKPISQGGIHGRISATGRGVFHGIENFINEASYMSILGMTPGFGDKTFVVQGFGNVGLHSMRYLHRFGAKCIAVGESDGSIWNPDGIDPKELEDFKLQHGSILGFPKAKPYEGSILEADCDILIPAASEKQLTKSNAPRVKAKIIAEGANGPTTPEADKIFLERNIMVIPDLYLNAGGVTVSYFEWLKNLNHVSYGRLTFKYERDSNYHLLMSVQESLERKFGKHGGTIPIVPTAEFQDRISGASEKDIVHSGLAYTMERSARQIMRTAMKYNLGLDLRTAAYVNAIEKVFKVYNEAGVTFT
# UniProt O76003, sequence (O76003 whole entry, looked up): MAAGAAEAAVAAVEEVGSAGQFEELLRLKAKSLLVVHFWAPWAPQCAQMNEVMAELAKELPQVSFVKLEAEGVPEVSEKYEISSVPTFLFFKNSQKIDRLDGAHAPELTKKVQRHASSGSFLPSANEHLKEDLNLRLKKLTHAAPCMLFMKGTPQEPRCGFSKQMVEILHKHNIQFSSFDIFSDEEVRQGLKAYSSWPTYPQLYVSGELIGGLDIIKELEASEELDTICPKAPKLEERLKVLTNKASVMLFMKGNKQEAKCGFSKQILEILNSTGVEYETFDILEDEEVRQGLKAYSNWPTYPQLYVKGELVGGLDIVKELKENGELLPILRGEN
# UniProt Q8TEQ6, sequence (Q8TEQ6 whole entry, looked up): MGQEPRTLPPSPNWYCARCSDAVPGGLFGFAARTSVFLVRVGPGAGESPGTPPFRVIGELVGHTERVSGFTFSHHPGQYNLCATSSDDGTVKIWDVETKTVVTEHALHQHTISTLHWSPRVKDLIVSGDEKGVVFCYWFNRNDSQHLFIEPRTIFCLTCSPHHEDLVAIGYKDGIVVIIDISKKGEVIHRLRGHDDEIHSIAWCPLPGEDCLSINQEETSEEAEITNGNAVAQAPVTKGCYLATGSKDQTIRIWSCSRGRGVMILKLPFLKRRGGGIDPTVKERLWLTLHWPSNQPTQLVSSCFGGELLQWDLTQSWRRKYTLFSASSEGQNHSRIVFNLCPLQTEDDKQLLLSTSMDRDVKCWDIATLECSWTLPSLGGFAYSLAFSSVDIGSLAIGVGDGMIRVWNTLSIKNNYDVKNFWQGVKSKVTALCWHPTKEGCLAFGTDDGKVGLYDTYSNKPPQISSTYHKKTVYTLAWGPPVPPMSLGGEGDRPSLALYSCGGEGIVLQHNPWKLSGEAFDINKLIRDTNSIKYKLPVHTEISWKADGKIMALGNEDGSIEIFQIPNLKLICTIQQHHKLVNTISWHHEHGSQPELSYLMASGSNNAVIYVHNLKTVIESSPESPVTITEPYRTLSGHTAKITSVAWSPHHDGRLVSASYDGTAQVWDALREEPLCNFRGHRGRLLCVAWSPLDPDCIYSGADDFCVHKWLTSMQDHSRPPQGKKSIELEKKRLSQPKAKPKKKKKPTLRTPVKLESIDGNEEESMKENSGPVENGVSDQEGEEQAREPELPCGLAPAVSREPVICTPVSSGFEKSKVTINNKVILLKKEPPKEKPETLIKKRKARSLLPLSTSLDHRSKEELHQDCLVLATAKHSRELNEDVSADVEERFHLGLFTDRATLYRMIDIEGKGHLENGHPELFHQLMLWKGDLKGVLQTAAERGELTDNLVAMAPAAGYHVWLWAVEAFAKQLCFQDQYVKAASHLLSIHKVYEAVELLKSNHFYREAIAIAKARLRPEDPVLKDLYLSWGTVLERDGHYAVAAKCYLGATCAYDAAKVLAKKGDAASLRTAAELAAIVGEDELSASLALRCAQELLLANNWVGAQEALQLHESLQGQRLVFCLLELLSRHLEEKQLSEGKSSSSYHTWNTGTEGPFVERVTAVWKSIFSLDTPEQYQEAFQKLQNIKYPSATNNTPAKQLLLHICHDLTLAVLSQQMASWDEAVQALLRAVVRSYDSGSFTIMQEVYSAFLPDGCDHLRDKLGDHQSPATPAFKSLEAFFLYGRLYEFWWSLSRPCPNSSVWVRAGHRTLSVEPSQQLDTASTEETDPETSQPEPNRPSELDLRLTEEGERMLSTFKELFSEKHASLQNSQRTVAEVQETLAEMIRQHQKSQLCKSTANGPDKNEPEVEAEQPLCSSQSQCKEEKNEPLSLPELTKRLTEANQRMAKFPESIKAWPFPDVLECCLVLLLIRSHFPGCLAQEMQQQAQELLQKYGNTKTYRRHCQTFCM
# UniProt P22087, sequence (P22087 whole entry, looked up): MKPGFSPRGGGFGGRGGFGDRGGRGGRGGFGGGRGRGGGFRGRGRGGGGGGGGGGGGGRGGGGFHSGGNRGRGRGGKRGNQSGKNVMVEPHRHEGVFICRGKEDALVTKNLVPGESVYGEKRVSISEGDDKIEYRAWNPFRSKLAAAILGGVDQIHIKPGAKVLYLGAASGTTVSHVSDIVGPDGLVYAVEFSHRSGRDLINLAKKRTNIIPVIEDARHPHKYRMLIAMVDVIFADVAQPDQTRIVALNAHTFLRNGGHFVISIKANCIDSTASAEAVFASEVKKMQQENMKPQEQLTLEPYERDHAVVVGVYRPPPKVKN
# UniProt O43524, sequence (O43524 whole entry, looked up): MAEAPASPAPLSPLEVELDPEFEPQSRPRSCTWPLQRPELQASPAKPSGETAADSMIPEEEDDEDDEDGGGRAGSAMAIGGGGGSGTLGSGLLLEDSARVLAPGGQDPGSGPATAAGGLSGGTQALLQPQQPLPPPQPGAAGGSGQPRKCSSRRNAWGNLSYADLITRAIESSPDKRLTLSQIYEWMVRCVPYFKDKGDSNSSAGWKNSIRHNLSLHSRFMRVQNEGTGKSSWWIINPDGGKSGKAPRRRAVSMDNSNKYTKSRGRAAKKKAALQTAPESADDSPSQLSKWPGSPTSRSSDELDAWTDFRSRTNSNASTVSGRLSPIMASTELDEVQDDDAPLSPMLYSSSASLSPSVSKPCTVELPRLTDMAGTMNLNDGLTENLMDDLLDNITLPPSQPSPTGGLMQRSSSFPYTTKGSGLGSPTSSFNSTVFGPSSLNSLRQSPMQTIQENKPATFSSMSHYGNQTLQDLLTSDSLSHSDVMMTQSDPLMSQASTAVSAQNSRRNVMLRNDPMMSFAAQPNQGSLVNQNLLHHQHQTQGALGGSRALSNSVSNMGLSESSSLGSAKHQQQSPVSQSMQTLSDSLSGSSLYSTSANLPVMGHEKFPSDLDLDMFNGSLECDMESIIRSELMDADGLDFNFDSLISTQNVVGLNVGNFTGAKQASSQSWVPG
# UniProt Q53FT3, sequence (Q53FT3 whole entry, looked up): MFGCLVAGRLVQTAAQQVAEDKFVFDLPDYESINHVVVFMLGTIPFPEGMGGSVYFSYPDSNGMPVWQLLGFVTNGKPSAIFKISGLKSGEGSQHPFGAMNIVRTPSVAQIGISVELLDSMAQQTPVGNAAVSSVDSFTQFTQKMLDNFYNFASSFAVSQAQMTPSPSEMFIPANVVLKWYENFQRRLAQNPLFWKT
# UniProt P09211, sequence (P09211 whole entry, looked up): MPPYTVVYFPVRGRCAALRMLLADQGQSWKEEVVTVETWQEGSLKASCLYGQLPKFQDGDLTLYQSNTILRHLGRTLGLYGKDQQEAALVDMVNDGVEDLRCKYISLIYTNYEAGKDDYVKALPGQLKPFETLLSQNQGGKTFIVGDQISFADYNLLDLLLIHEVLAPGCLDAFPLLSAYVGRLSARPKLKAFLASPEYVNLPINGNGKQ
# UniProt Q8WXD5, sequence (Q8WXD5 whole entry, looked up): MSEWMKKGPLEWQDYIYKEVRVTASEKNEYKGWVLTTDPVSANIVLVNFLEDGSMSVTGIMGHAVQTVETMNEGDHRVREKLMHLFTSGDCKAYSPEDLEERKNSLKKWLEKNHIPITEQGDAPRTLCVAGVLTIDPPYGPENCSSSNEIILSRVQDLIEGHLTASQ
# UniProt Q9Y6M1, sequence (Q9Y6M1 whole entry, looked up): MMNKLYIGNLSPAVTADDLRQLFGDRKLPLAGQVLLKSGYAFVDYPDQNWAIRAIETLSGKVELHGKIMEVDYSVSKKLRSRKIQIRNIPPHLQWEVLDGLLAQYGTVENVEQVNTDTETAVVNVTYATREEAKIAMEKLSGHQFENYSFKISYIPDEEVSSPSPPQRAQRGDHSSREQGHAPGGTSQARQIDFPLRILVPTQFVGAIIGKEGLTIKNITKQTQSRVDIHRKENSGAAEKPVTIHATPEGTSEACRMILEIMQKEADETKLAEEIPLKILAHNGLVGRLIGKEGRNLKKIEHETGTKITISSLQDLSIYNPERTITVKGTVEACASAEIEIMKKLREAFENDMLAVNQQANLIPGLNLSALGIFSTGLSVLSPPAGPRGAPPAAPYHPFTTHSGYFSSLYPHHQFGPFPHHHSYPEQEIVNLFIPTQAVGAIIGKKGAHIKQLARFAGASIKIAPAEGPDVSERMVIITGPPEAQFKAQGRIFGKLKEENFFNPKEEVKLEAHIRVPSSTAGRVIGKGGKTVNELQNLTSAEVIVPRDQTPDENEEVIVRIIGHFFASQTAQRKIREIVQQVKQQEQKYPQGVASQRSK
# UniProt Q16774, sequence (Q16774 whole entry, looked up): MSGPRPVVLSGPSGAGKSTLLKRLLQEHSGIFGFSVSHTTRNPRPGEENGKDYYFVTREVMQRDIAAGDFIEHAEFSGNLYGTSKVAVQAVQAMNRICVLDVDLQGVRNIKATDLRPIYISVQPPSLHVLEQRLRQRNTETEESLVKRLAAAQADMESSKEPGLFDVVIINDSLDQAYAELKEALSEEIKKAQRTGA
# UniProt P09105, sequence (P09105 whole entry, looked up): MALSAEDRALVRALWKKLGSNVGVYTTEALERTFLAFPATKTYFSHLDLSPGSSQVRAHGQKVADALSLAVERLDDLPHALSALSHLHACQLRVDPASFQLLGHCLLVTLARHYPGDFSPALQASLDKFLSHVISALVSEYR
Target,log2 fold change [1],log2 fold change [2],log2 fold change [3],log2 fold change [4],log2 fold change [5],log2 fold change [6],log2 fold change [7],log2 fold change [8],log2 fold change [9],log2 fold change [10],log2 fold change [11]
HNRNPK isoform 2 (UniProt P61978),-0.045,-0.086,-0.073,-0.093,0.056,0.065,0.05,-0.017,-0.137,-0.038,0.064
HPCAL1 (UniProt P37235),0.033,-0.014,-0.152,-0.032,0.006,-0.018,0.032,0.028,-0.03,-0.032,0.023
IFNGR1 (UniProt P15260),-0.116,-0.068,0.27,0.051,-0.123,0.058,0.014,0.055,-0.118,-0.086,-0.019
IFT74 (UniProt Q96LB3),0.035,0.009,0.135,0.045,-0.091,0.101,0.171,-0.187,-0.021,0.06,0.021
GTPBP6 (UniProt O43824),-0.052,-0.066,0.017,-0.003,-0.019,-0.1,0.093,-0.115,0.086,-0.011,-0.092
GEMIN5 (UniProt Q8TEQ6),-0.011,-0.018,-0.133,-0.015,0.029,-0.046,-0.065,0.009,-0.057,-0.034,0.058
GSTM4 (UniProt Q03013),-0.071,-0.046,-0.121,0.023,-0.068,-0.013,-0.079,0.137,0.151,0.199,0.036
IFRD2 isoform 2 (UniProt Q12894),-0.044,-0.279,0.003,0.11,-0.2,-0.244,-0.028,0.276,-0.008,0.046,0.29
GEMIN6 (UniProt Q8WXD5),0.066,0.015,-0.108,0.099,-0.005,-0.04,-0.12,0.015,-0.139,-0.106,0.082
IDI1 isoform 2 (UniProt Q13907),-0.062,0.01,-0.038,0.024,-0.03,0.008,-0.017,0.078,-0.066,0.035,0.066
GSTP1 (UniProt P09211),-0.044,-0.01,-0.056,0.001,-0.006,-0.012,0.034,-0.038,-0.005,-0.013,-0.03
GLIPR2 (UniProt Q9H4G4),-0.038,-0.058,-0.101,-0.071,0.058,0.032,-0.029,0.112,-0.017,-0.037,0.055
FANCI (UniProt Q9NVI1),0.139,-0.069,-0.281 (active),-0.08,0.083,0.112,0.099,-0.089,0.033,-0.045,-0.013
FBL (UniProt P22087),0.095,0.165,0.455,0.067,-0.109,0.005,-0.109,0.232,0.13,-0.237,0.119
HBA1 (UniProt P69905),0.016,0.032,0.003,0.103,0.059,-0.031,0.007,-0.036,-0.037,0.012,0.042
IGF2BP2 (UniProt Q9Y6M1),0.014,-0.051,0.237,0.045,0.015,0.128,-0.178,0.16,0.155,-0.208,0.24
HDAC6 (UniProt Q9UBN7),0.002,-0.04,0.054,0.001,-0.053,0.86 (active),0.747 (active),0.009,0.004,0.064,0.034
GUK1 isoform 2 (UniProt Q16774),-0.126,-0.029,-0.059,-0.064,0.065,-0.002,0.031,0.044,-0.094,0.122,0.093
GLUD1 (UniProt P00367),-0.058,-0.014,-0.043,-0.032,-0.051,-0.061,-0.023,-0.095,0.082,0.052,0.173
FOXO3 (UniProt O43524),-0.395,-0.089,-0.025,-0.072,-0.063,0.222,0.002,-0.136,-0.046,0.035,-0.107
GABPA (UniProt Q06546),-0.05,-0.057,-0.203,-0.042,0.108,0.138,0.139,-0.007,-0.13,0.008,-0.01
HNRNPF (UniProt P52597),-0.015,0.014,-0.11,-0.027,0.137,0.154,0.07,0.074,-0.104,-0.048,0.046
HBQ1 (UniProt P09105),0.058,-0.048,-0.043,0.006,0.014,-0.05,0.032,-0.047,-0.119,0.021,0.001
GLRX3 (UniProt O76003),0,-0.057,-0.066,-0.042,0.022,-0.013,0.014,0.034,-0.094,-0.024,0.001
HRC (UniProt P23327),-0.161,0.005,-0.02,-0.056,-0.114,-0.128,-0.011,0.013,0.023,-0.026,0.032
HIKESHI (UniProt Q53FT3),0,-0.045,-0.046,-0.053,-0.003,-0.05,0.021,0.002,0.026,-0.056,0.088
GAB2 (UniProt Q9UQC2),-0.087,-0.268,-0.081,0.018,0.127,0.151,0.182,-0.175,-0.095,-0.21,0.046
